HepG2 viability: counter-screen for TGF-b inhibitors: cytotoxicity in HepG2 cells | 0.76% of 410,000 active | HepG2 CAGA-GFP viability, ATP luminescence, 18 h | Potency, µM (highest dose often 46.1 µM), usual class: cytotoxic
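HepG2 CAGA-GFP cells (1000/well, DMEM with 1% FBS) received compound, then TGF-beta at 500 pg/mL final, and were incubated 18 hours at 37 degrees C. Viability was read by CellTiter-Glo luminescence. Media-only wells were set as complete cell-killing and DMSO as no toxicity.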
TGFb inhibitor: inhibitors of TGF-b signaling; AID 588855; HepG2 CAGA-GFP TGF-b/SMAD3 reporter, GFP fluorescence, 18 h; TGF-beta stimulated, 500 pg/mL final; Potency, µM (series often up to 46.1 µM), most hits filed as inhibitors; 1.2% of 410,000 active; further: nearly all actives have a fitted effect of over 65% in size
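Using HEPG2 CAGA-GFP reporter cells at 1000 cells/well, we pinned test compounds, stimulated with recombinant TGF-beta (500 pg/mL final) and measured total well GFP after 18 h.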
ATXN viability: cell viability loss in ATXN counter-screen. 0.49% of 400,000 active. Potency, µM (highest dose often 56.7 µM), most hits filed as cytotoxic. S2 cells (HEK-293 line with an ATXN2-luciferase reporter) viability, CellTiter-Fluor protease fluorescence, 24 h; further: nearly all actives have a fitted effect of over 40% in size
TDP1 cell CPT: DT40-hTDP1 cell growth loss with CPT; chicken DT40 Tdp1-/-;hTDP1 cells + 20 nM CPT, ATP luminescence, 48 h; Potency, µM (top dose mostly 46.2 µM), actives largely listed as inhibitors; 12% of 420,000 active; further: nearly all actives have a fitted effect of over 55% in size
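Chicken DT40 Tdp1-/- cells stably complemented with human TDP1 were seeded at 400 cells/well in medium containing 20 nM camptothecin, exposed to pin-transferred compounds, and grown at 37 °C for at least 48 hr. Viability was read as ATP luminescence.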
ATXN2 expr inh: ATXN2 expression inhibition; HEK-293 ATXN2-luciferase reporter, luminescence, 24 h; Potency, µM (top dose mostly 57 µM), actives largely listed as inhibitors; 0.72% of 360,000 active; AID 1745845; further: nearly all actives have a fitted effect of over 55% in size
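ATXN2-luciferase reporter cells (luciferase flanked by upstream and downstream ATXN2 gene portions) were treated 24 h at 37 °C with compounds at up to 57 uM. SteadyGlo luminescence gave expression; GF-AFC fluorescence gave viability.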
DT40 TDP1 no CPT: qHTS for Inhibitors of human tyrosyl-DNA phosphodiesterase 1 (TDP1): qHTS in cells in absence of CPT. AID 686978, 2013. 15% of 420,000 active. Potency, µM (highest dose often 46.2 µM), usual class: inhibitors. DT40 Tdp1-/- hTDP1 cells, no CPT, ATP luminescence, 48 h; further: nearly all actives have a fitted effect of over 55% in size
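Chicken DT40 Tdp1-/- cells complemented with human TDP1, screened without camptothecin (DMSO vehicle only), 400 cells/well. Compounds pin-transferred, cells incubated at 37 °C for at least 48 hr. Growth read as ATP-dependent luminescence (CellTiter-Glo, 30 min at RT).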
Hits are given with their value; i = inactive; ? = inconclusive; nt = not tested or not shown; [ ] = another dose, or the depositor's remark. Only some compounds are listed: those with a hit (about 17% of all), similar ones and a draw of the others. The call rests on the fitted dose curve; in most records, active means well fitted curve in the direction sought with a large enough effect; inconclusive means small, poorly fitted or top-dose-only effect, or another doubt; inactive means no such curve, though single readings can be large; an effect the other way counts as inactive or inconclusive.

SMILES	HepG2 viability	TGFb inhibitor	ATXN viability	TDP1 cell CPT	ATXN2 expr inh	DT40 TDP1 no CPT
Cc1ccccc1-c1nc(CN2C(=O)CN=C(c3ccccc3)c3ccccc32)c(C)o1	i	?	nt	?	nt	i
COc1ccc(P2(=O)Nc3ccccc3N2)cc1	i	i	i	15µM	i	?
CC[n+]1c(SC)ccc2cc(OC)ccc21	i	i	i	?	i	16.4µM
COC(=O)C1=C(c2ccc(Cl)c(C(F)(F)F)c2)C[C@@H]2CC[C@H]1N2C(=O)NC1CCCCC1	i	?	?	13µM	i	21µM
C[C@@H]1[C@H]2Cc3ccc(O)cc3[C@]1(C)CCN2C	nt	nt	i	i	nt	i
Oc1ccc(Cl)cc1	i	i	i	i	i	i
Oc1ccc(Cl)cc1Sc1cc(Cl)ccc1O	i	8.9µM	?	18µM	?	18µM
COC(=O)C1=C(c2ccc(OCc3ccccc3)cc2)C[C@@H]2CC[C@H]1N2C(=O)NCc1cccc(OC)c1	i	?	?	18µM	i	21µM
O=c1c2ccccc2sn1-c1ccc(Cl)cc1	i	?	17.8µM	2.06µM	?	1.84µM
CCSc1nnc(NC(=O)c2cccn(Cc3ccccc3Cl)c2=O)s1	i	i	i	i	i	i
CCC(c1nnnn1-c1ccc2c(c1)OCCO2)N1CCC2(CC1)C(=O)NCN2c1ccccc1 (configuration not stated)	i	?	?	18.4µM	i	18.4µM
CN(C)S(=O)(=O)c1cc(NC(=O)COC(=O)Cc2ccccc2)ccc1Cl	i	i	?	?	i	18µM
COC(=O)C1=C(c2cccc(OC)c2OC)C[C@@H]2CC[C@H]1N2C(=O)N1CCC(C)CC1	i	i	i	?	i	13µM
CCCCn1c(O)c(C(C)=Nc2cccc(C(=O)O)c2)c(=O)[nH]c1=O	i	i	i	i	i	i
O=C1NC(=O)N(c2ccccc2F)C(=O)/C1=C/c1ccc(Oc2ccc([N+](=O)[O-])cn2)cc1	i	i	i	i	i	i
CC(=O)Oc1ccc(Cl)c2cccnc12	nt	nt	nt	3.7µM	nt	8.2µM
O=[N+]([O-])c1ccc(OP(=O)(O)Oc2ccc([N+](=O)[O-])cc2)cc1	i	i	i	i	i	i
C=CCN(CC=C)C(=O)CCN1CC1C (configuration not stated)	i	i	i	?	i	?
Cn1c(O)c(C2=NN(C(=O)CCl)C(c3ccccc3)C2)c(=O)n(C)c1=O (configuration not stated)	i	i	i	?	nt	i
O=C1C(=O)c2cccc3cccc1c23	i	?	?	0.58µM	?	0.65µM
CC(C)N1CCN(Cc2cccc3c2OCO3)CC1CCO (configuration not stated)	i	i	?	i	nt	i
CN(Cc1ccccc1)C(=O)CN1CCCC1=O	i	i	i	i	nt	i
OCCN1CCN(CC/C=C2/c3ccccc3Sc3ccc(Cl)cc32)CC1	i	?	?	?	?	23.1µM
COC(=O)C1=C(c2ccc(OCc3ccccc3)cc2)C[C@@H]2CC[C@H]1N2C(=O)NCc1ccc([N+](=O)[O-])cc1	i	?	i	20.6µM	i	11.6µM
O=C(Cn1ncc2c3ccccc3n(Cc3ccc(F)cc3)c2c1=O)N1CCC2(CC1)OCCO2	i	i	i	3.3µM	i	3.3µM
SMILES	HepG2 viability	TGFb inhibitor	ATXN viability	TDP1 cell CPT	ATXN2 expr inh	DT40 TDP1 no CPT
CC[C@@H](C)[C@H](C(CC(=O)N1CCCC1[C@@H](OC)[C@H](C)C(=O)N[C@H](Cc1ccccc1)c1nccs1)OC)N(C)C(=O)[C@H](NC(=O)[C@@H](C(C)C)N(C)C)C(C)C (some centres not stated)	i	i	?	i	i	i
COc1ccc(-c2nnc3sc(C4CCCCC4)nn23)cc1OC	i	i	i	18µM	i	15µM
O=[N+]([O-])c1cccc(CN2CCN(Cc3ccc(Cl)cc3)CC2)c1	i	?	i	?	i[11.3 µM]	16µM
CCC(CO)NC(=O)C1C=C2c3cccc4[nH]cc(c34)CC2N(C)C1 (configuration not stated)	i	i	i	i	i	i
CCOP(=O)(OCC)C(NC(=O)c1cccc2ccccc12)C(Cl)(Cl)Cl (configuration not stated)	i	i	i	?	i	i
CC(C)C(O)(C(=O)OC[C@@H]1CC[N+]2([O-])CCCC12)C(C)O (some centres not stated)	nt	nt	nt	i[9.04 µM]	nt	i[9.04 µM]
C[C@@H]1O[C@@H](O[C@@H]2C=C3CC[C@@H]4[C@@H](CC[C@]5(C)[C@H](c6ccc(=O)oc6)CC[C@@]45O)[C@@]3(C)CC2)[C@H](O)[C@H](O)[C@H]1O	i	0.316µM	nt	0.282µM	0.0193µM	?
CCN(CCO)c1ccc(N=Cc2c(O)n(C)c(=S)[nH]c2=O)cc1	i	i	i	12µM	i	10µM
Cc1c2cnn(CC(=O)N3CCC4(CC3)OCCO4)c(=O)c2c(C)n1Cc1ccccc1	i	i	i	i	i	?
COC(=O)C1=C(c2cccc(OCc3ccccc3)c2)C[C@@H]2CC[C@H]1N2C(=O)NCc1ccc(OC)c(OC)c1	i	i	?	16µM	i	15µM
COc1ccc(-n2nnnc2C(CCSC)N2CCC3(CC2)C(=O)NCN3c2ccccc2)cc1 (configuration not stated)	i	?	?	?	i	?
CC12CCC3C(=CCc4cc(O)ccc43)C1CCC2=O (configuration not stated)	nt	nt	nt	?	nt	i
CN(C)C(=O)Oc1cccc(NC(=O)N2CCOCC2)c1	i	i	i	i	i	i
COC(=O)C1=C(c2ccc(S(C)(=O)=O)cc2)C[C@@H]2CC[C@H]1N2C(=O)NCc1ccccc1	i	?	i	i	i	i
COc1cccc(CNCCc2ccc3c(c2)OCO3)c1OC	i	i	i	i	nt	?
O=C1c2ccccc2C(=O)N1SC1CCCCC1	i	i	i	3.7µM	i	3.7µM
CC1CCCCC1NC(=O)Cn1c(=O)oc2cc(S(=O)(=O)N3CCCC3)ccc21 (configuration not stated)	i	i	i	?	i	?
CCCC1=Nc2cc(C(=O)NCCc3ccc(OCC)cc3)ccc2Sc2ccccc21	i	i	i	?	i	21µM
COc1ccc(NC2Oc3cc4c(cc3C(c3cc(OC)c(OC)c(OC)c3)C2C)OCO4)cc1 (configuration not stated)	i	?	i	4.6µM	i	4.1µM
COc1ccc2c(c1)NP(=S)(c1ccccc1)N2C (configuration not stated)	i	i	?	i	?	i
CC(C)c1ccc(NC(=O)N2C[C@H]3C[C@@H](C2)c2cccc(=O)n2C3)cc1	i	i	i	i	i	i
COC(=O)C1=C(c2cc3ccccc3s2)C[C@@H]2CC[C@H]1N2C(=O)NCc1ccccc1	i	?	i	?	i	?
